Assay [1] has as its target Calcium and integrin-binding protein 1 (Homo sapiens) (UniProt Q99828). Description: Primary qHTS for Identification of Calcium Integrin Binding Protein 1 (CIB1) Competitor (AID 1508620). Also: top concentration of the series differs between compounds. The procedure, abridged: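 Fluorescence polarization competition: GST-tagged CIB1 (1 uM final) preincubated with compound 15 min at room temperature, then FITC-labelled alphaIIb peptide (100 nM final) added. After 15 min at room temperature, polarization read at Ex 480/Em 540.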
On the technique in general: In qHTS, concentration-response curves come from the screen itself.

The target of assay [2] is Cytochrome P450 2D6 (Homo sapiens) (UniProt P10635). Kind of assay: Cytochrome P450 family 2 subfamily D member 6 (CYP2D6) small molecule antagonists: luciferase biochemical (cell-free) qHTS assay (AID 1645840; active = well fitted curve in the direction sought with a large enough effect in the repeat runs; an effect the other way counts as inactive or inconclusive; also: nearly all actives have a fitted effect of over 55% in size; also: potency is read from the fitted curve at half-maximal effect). The procedure, abridged:
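P450-Glo luminescent screen: recombinant CYP2D6 enzyme–proluciferin substrate mix preincubated with compound 10 min at room temperature, then NADPH regeneration added for 1 h at room temperature. Detection reagent added for 20 min; luciferin light read as relative luminescence units.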

In assay [3] the target is Cytochrome P450 2C9 (Homo sapiens) (UniProt P11712). Description: Cytochrome P450 family 2 subfamily C member 9 (CYP2C9) small molecule antagonists: luciferase biochemical (cell-free) qHTS assay (AID 1645842; active = well fitted curve in the direction sought with a large enough effect in the repeat runs; an effect the other way counts as inactive or inconclusive; also: nearly all actives have a fitted effect of over 55% in size; also: potency is read from the fitted curve at half-maximal effect). The method, boiled down:
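Luminescence, after 20 min with luciferin detection reagent, reflected CYP2C9 turnover during a 1 h NADPH-driven reaction at 37C. Enzyme-substrate mix contained 0.4% bovine serum albumin and was preincubated with compound 10 min at room temperature.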

A short description of assay [4]: Primary qHTS for inhibitors of nuclear receptor binding SET domain protein 2 (NSD2) in an isogenic RCH-ACV NSD2 p.E1099K mutant (9B) (AID 1645876). Also: nearly all actives have a fitted effect of over 70% in size. Also: potency is read from the fitted curve at half-maximal effect.
A short description of assay [5]: Primary qHTS for inhibitors of nuclear receptor binding SET domain protein 2 (NSD2) in an RCH-ACV wild type WT cells (2C) (AID 1645877). Also: nearly all actives have a fitted effect of over 70% in size. Also: potency is read from the fitted curve at half-maximal effect.

Structures are written as SMILES. Records with an inconclusive call do not appear. Calls of active or inactive are those of the source. Unless noted, calls follow the shape of the dose curve; as a rule, active = well fitted curve in the direction sought with a large enough effect; inconclusive = small, poorly fitted or top-dose-only effect, or another doubt; inactive = no such curve, though single readings can be large; an effect the other way counts as inactive or inconclusive.

Chain of Calcium and integrin-binding protein 1 (Homo sapiens) (Q99828 whole entry, looked up): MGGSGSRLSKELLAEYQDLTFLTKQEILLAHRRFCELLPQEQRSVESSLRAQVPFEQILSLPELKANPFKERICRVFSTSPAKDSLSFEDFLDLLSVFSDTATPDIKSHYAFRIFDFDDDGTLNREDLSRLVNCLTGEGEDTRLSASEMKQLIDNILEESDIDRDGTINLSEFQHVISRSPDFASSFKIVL
Chain of Cytochrome P450 2C9 (Homo sapiens) (P11712 whole entry, looked up): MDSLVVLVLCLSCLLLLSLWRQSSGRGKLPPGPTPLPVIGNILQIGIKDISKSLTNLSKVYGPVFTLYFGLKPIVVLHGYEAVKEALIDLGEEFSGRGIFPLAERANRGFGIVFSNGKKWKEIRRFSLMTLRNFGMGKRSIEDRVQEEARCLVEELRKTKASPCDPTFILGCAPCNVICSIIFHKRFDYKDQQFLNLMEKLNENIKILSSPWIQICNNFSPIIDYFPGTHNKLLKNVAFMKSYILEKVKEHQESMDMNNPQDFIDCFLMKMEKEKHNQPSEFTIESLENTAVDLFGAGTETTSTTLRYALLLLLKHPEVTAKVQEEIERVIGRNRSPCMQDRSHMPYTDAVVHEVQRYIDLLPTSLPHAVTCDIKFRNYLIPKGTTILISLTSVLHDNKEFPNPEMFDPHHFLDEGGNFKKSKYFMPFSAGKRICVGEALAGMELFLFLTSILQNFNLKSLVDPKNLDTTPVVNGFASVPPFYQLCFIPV
Chain of Cytochrome P450 2D6 (Homo sapiens) (P10635 whole entry, looked up): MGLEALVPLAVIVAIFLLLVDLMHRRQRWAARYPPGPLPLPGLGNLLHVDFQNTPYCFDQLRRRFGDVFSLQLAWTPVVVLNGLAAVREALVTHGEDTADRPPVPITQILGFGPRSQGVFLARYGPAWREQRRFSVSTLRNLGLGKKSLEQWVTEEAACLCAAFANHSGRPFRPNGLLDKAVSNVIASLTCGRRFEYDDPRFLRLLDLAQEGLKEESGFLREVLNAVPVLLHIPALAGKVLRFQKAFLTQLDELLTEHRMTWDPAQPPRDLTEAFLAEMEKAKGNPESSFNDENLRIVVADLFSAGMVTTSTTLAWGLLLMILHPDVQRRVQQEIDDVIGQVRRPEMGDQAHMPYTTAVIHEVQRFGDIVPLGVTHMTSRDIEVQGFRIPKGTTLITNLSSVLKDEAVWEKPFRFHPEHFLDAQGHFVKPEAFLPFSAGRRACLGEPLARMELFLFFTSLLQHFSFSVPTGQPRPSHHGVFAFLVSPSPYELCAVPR

On to `O=C(NNc1nc2cc(F)ccc2n2cccc12)c1cnccn1`, for which the Potency entry in assay [1], in assay [2] and in assay [3] was “inactive” throughout. Also, the Potency in assay [4] is 0.817 µM (active); in assay [5], 0.916 µM (active).
For `N#Cc1cnc2c(Cl)cc(NCc3cn(CCN4CCCCCC4)nn3)cc2c1Nc1ccc(F)c(Cl)c1`, the Potency entry in assay [1] was “inactive”. For the same compound, the Potency was 0.849 µM (active) in assay [2], 3.38 µM (active) in assay [3], 20.5 µM (active) in assay [4] and 11.5 µM (active) in assay [5].
In the same order, the values of `NC(=O)N1CCC(CC(=O)N2CCC(C3c4ncc(Br)cc4CCc4cc(Cl)cc(Br)c43)CC2)CC1` (stereo not given) are “inactive”, 16.9 µM (active), 12 µM (active), 7.28 µM (active) and 6.49 µM (active).
On the same counts, the results for `CCCCC1CCN(CCCN2C(=O)CCc3ccccc32)CC1` are “inactive”, 0.756 µM (active), “inactive”, 20.5 µM (active) and 11.5 µM (active).
On the same counts, the results for `N#CC(CCCN1CCN(/N=C/c2cccnc2)CC1)(c1ccccc1)c1ccccc1` are “inactive”, 0.849 µM (active), 7.56 µM (active), “inactive” and “inactive”.
With `CN(C)Cc1ccc(-c2cnn3c(-c4cccc(NC(=O)c5cccc(C(F)(F)F)c5)c4)ccnc23)cc1`, in assay [1], the Potency entry was “inactive”. For the same compound, the Potency was 13.5 µM (active) in assay [2], 7.56 µM (active) in assay [3], 3.65 µM (active) in assay [4] and 4.09 µM (active) in assay [5].
In the same order, the values of `O=C(NS(=O)(=O)c1ccc(Br)s1)c1ccc(Cl)cc1Cl` are “inactive”, “inactive”, 2.68 µM (active), 10.3 µM (active) and 9.16 µM (active).
On the same counts, the results for `COc1cc(F)c(C(C)C)cc1-c1ccc(C(F)(F)F)cc1CN1C(=O)OC(c2cc(C(F)(F)F)cc(C(F)(F)F)c2)C1C` (stereo not given) are “inactive”, “inactive”, “inactive”, “inactive” and “inactive”.

(Values after PubChem BioAssay (NCATS).)
